Laboratory results taken from PubChem BioAssay (NCI).
This is part of a sample that, as a whole, favours compounds with a hit. Of some 79,000 tested, about 15% had one in any assay. Unmarked numbers belong to inactive results. Active and inactive are the calls of the source. No stated cut-off is given here; in the data, active means growth inhibition above about 70%; inactive means the rest.

Test: NCI Yeast Anticancer Drug Screen. Data for the mlh1 rad18 strain (AID 175)
Settings: S. cerevisiae mlh1 rad18 strain growth inhibition; at 50.0 µM; stronger effect = higher value
Summary of the method: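 Yeast w/ defined DNA-repair lesions; compound exposure; growth vs vehicle controls → % inhibition.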

| SMILES | growth inhibition |
| --- | --- |
| CNC1=C(Sc2ccc(Cl)cc2)C(=O)c2ccccc2C1=O | 0.35% |
| COc1c(OC2OC(CO)C(O)C(O)C2O)cc2c(c1OC)-c1ccc(OC)c(=O)cc1C(NC(C)=O)CC2 (stereo not given) | 20.4% |
| NS(=O)(=O)c1ccc(N=C2C=CC(=O)C=C2)cc1 | -3.95% |
| Cc1cc(Cl)nc2ccc(Cc3ccc(Cl)cc3)cc12 | -10.1% |
| Cc1cc(N(CCC#N)CCC#N)ccc1/C=C(\NC(=O)/C=C/c1ccccc1)C(=O)N=[N+]=[N-] | -7.2% |
| CCCCCCn1c(=O)cc2n(c1=O)CCC2 | -3.4% |
| O=C(O)c1ccccc1-c1ccccc1C(=O)O | 9% |
| COC(=O)C1C(=C(c2ccccc2)c2ccccc2)C1c1ccccc1 (stereo not given) | -8.7% |
| O=C(CCc1ccccc1)NC(=S)Nc1cc(C(F)(F)F)ccc1Cl | 34.9% |
| COC1OCC(OS(C)(=O)=O)C(NC(C)=O)C1OS(C)(=O)=O (stereo not given) | 2.25% |
| CC(=O)OC/C=C(C)/C=C/C=C(C)/C=C/C1=C(C)CCCC1(C)C | -55% |
| C=CCN1C(=O)c2ccccc2S1(=O)=O | 3.55% |
| O=C(CN1CCOCC1)CC(O)(C(F)(F)F)C(F)(F)F | 72.7% (active) |
| CC1(C)CC([N+](C)(C)CCCCCC[N+](C)(C)C2CC(C)(C)N(O)C(C)(C)C2)CC(C)(C)N1O | 12.5% |
| O=C1c2cc(Cl)ccc2-c2ccc(Cl)cc21 | 1.05% |
| CC(=C(C#N)C#N)c1ccccc1 | 5.45% |
| COc1ccc(NC(=O)NCc2ccc(C)c(C)c2)cc1 | 35% |
| CC(C)(C)C1CCC(O)(CSc2ccccc2)CC1 (stereo not given) | -10.6% |
| COc1cc(C(c2cc3c(cc2O)OCO3)n2ccnc2)cc(OC)c1OC (stereo not given) | 13.1% |
| CC(=N/NC(=S)NCCN1CCCC1)/C(C)=N\NC(=S)NCCN1CCCC1 | 35.1% |

| SMILES | growth inhibition |
| --- | --- |
| COc1ccc(/C=C/C(=O)c2ccc(Br)cc2)cc1 | -44.3% |
| CCCCCCCCCC(C)=O | -12.2% |
| c1ccc(-c2c(-c3ccc4c(c3)CCCC4)c(-c3ccccc3)c3c(c2-c2ccccc2)-c2cccc4cccc-3c24)cc1 | 2.75% |
| O=c1c(SCc2ccccc2)c(N2CCOCC2)cnn1-c1ccccc1 | 7.75% |
| CC1=Nc2ccccc2NC2(C1)C(C1COC(C)(C)O1)OC1OC(C)(C)OC12 (stereo not given) | 17.9% |
| COc1ccc(-c2cc(-c3ccccc3)c(-c3ccccc3)nn2)cc1CN1CCOCC1 | -7.85% |
| O=C1CCCc2[nH]c3ccc(Cl)cc3c21 | 12.9% |
| Cc1cc(C)c2c(=O)cc(-c3cccc(F)c3)[nH]c2n1 | -26.1% |
| O=C(CN(Cc1ccccc1)Cc1ccccc1)C(O)C1OC(c2ccccc2)OCC1O (stereo not given) | -4.1% |
| CN1CC(=O)N2CCCCC2C(c2ccccc2)C1 (stereo not given) | -1.25% |
| O=C1C(N=Nc2ccccc2)Sc2nc3ccccc3n21 (stereo not given) | -9.1% |
| O=C(OC1OC(COCc2ccccc2)C(OCc2ccccc2)C1OCc1ccccc1)c1ccc([N+](=O)[O-])cc1 (stereo not given) | -1.35% |
| O=[N+]([O-])c1ccc(S(=O)(=O)N/N=C/c2ccco2)cc1 | 23.9% |
| CC1CN=C(N(Cc2ccccc2)C(=O)Nc2ccc(Cl)c(Cl)c2)S1 (stereo not given) | 0.35% |
| N#Cc1c2c(c(=O)n3c1[nH]c1ccccc13)CCCC2 | 18.5% |
| C/C(=C/CCl)[N+](=O)[O-] | 14.1% |
| C(=Nc1ccc2ccccc2c1)c1cccs1 | -0.6% |
| CSc1nc2cc(C)c(C)cc2[nH]1 | -6.85% |
| CC(C)(C)OC(=O)NCCNC(=O)OCc1ccccc1 | -0.25% |
| CC(=O)N1CCc2[nH]c3ccccc3c2CC1 | 16.2% |
